The full data set covers some 7,900 targets. This sample favours those with a hit. About 0.6% of all pairs of compound and target were hits.
These targets were tested with Cn1cc(-c2ccc3nnc(C(F)(F)c4ccc5ncccc5c4)n3n2)cn1 (assay: log2 fold change, soluble protein after heating vs DMSO (PISA); higher = thermal stabilisation; K562 cells, 10 uM, 30 min; active = over 0.2 and 3.5 SD of the protein, either way, in both replicates (recomputed)).
Procedure, shortened: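 K562 cells at 2×10^6 cells/mL were given 10 μM compound for 30 min. Aliquots then went through 3 min of heating across 48°C-58°C, were pooled, and were extracted in PBS with 0.5% NP-40 at 4°C, and the supernatant after 21,000xg for 90 min was quantified by TMTpro 16plex LC-MS/MS with channel sums equalised. Thermal stability relative to control samples, from duplicates, is given as log2 fold change.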

UniProt Q9BYN0, sequence (Q9BYN0 whole entry, looked up): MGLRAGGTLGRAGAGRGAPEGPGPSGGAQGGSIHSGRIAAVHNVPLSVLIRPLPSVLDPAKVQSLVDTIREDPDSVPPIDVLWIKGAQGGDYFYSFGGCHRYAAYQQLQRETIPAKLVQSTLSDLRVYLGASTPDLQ
UniProt Q5JUR7, sequence (Q5JUR7 whole entry, looked up): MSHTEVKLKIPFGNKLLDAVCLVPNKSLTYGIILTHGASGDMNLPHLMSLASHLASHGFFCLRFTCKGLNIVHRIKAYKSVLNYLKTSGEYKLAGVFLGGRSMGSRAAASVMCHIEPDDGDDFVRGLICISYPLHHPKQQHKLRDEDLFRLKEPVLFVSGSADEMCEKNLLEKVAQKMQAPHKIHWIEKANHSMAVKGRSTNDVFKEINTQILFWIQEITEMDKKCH
UniProt Q08AE8, sequence (Q08AE8 whole entry, looked up): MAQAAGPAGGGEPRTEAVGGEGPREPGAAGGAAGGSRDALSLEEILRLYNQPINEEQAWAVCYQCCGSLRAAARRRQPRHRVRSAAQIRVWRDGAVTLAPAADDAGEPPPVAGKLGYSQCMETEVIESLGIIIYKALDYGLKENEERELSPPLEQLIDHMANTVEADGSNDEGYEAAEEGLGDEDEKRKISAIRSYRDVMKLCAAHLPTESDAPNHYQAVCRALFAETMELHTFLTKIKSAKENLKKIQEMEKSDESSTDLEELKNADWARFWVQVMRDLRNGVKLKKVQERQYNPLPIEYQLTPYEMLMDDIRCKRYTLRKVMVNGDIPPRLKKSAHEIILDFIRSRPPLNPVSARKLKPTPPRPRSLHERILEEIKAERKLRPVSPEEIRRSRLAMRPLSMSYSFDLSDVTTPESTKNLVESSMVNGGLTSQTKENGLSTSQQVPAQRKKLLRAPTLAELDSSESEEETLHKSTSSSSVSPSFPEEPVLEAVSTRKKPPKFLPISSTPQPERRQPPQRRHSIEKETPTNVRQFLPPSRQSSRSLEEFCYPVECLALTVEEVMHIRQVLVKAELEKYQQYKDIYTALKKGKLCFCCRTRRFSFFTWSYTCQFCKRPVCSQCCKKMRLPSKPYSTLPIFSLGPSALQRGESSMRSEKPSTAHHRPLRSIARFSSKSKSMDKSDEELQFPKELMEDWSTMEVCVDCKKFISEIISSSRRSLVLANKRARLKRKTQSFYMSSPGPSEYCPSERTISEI
UniProt P08579, sequence (P08579 whole entry, looked up): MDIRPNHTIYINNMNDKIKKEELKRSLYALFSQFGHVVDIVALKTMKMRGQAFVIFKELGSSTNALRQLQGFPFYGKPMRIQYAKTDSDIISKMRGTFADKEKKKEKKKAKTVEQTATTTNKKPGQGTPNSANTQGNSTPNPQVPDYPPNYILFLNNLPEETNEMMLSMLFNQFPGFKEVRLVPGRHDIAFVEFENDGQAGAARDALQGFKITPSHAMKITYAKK
UniProt O95359, sequence (O95359 whole entry, looked up): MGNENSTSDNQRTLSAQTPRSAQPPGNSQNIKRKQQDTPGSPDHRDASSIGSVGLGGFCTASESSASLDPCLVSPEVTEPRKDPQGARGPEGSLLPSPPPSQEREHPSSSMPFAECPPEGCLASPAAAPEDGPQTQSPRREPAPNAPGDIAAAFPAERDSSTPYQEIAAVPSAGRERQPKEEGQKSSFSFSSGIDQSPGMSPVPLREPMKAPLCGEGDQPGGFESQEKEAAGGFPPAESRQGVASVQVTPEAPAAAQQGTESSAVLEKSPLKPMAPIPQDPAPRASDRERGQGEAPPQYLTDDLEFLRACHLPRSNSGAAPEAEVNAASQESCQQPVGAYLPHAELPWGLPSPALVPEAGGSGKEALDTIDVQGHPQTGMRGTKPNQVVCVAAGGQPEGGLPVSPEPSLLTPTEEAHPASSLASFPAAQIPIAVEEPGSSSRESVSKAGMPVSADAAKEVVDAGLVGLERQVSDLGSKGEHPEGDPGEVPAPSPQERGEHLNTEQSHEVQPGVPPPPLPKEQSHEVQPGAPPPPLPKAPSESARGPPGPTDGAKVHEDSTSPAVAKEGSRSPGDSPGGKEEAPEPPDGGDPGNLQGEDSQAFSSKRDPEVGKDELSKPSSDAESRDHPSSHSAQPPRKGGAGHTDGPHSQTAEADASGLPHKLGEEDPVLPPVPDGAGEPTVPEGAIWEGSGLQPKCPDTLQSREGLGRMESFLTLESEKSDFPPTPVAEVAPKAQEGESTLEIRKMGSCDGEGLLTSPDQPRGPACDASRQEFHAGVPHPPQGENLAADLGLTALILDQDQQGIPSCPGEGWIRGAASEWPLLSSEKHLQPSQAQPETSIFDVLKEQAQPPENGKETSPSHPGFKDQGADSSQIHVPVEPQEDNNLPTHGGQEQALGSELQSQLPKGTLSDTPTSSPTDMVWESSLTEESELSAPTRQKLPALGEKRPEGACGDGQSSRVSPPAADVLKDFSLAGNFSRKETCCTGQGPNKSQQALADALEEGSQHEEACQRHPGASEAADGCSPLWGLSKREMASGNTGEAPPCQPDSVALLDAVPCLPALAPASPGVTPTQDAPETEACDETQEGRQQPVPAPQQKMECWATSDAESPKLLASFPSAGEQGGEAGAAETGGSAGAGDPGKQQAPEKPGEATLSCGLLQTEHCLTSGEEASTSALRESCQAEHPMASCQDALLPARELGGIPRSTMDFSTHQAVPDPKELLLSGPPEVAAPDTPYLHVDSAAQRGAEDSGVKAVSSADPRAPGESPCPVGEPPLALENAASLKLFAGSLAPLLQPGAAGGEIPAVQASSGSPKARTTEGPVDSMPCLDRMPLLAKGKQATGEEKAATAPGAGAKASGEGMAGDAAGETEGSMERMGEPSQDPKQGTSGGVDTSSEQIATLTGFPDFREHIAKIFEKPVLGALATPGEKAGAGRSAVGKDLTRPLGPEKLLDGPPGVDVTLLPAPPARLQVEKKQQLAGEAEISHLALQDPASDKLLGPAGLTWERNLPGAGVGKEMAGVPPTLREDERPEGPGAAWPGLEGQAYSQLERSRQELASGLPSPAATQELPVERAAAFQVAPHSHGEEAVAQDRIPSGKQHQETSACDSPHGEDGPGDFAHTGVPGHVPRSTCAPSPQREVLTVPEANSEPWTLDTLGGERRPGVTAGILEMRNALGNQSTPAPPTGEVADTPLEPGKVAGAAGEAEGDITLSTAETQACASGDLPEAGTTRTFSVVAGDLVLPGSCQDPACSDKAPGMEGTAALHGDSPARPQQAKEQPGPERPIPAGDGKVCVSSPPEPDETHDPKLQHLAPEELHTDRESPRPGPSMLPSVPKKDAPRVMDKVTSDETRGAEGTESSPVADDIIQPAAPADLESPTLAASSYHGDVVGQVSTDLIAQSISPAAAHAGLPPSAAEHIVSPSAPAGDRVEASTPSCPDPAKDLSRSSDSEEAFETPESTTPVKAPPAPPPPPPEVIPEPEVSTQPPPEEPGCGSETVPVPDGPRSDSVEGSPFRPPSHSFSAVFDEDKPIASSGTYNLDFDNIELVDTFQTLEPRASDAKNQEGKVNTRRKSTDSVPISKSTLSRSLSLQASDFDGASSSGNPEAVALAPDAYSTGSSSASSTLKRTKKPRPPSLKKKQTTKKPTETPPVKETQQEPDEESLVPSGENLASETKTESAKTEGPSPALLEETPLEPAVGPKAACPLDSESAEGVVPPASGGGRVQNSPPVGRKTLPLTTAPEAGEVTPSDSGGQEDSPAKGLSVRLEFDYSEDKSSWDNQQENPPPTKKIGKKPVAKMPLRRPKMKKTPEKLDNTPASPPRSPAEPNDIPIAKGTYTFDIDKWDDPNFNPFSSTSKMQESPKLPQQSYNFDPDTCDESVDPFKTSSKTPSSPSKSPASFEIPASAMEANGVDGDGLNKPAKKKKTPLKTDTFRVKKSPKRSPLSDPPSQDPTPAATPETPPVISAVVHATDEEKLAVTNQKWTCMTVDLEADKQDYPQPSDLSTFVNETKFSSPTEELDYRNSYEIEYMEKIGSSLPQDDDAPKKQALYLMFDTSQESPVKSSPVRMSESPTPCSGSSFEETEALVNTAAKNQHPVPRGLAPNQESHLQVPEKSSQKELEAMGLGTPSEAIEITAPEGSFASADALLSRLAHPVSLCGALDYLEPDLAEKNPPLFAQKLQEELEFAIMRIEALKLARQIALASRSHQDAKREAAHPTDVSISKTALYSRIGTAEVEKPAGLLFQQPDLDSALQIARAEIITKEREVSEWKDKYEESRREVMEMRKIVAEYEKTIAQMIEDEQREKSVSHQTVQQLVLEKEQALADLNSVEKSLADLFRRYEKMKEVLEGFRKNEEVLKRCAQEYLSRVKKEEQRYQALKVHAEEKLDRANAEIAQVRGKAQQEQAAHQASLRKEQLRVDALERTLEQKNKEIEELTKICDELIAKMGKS
UniProt Q9NVC3, sequence (Q9NVC3 whole entry, looked up): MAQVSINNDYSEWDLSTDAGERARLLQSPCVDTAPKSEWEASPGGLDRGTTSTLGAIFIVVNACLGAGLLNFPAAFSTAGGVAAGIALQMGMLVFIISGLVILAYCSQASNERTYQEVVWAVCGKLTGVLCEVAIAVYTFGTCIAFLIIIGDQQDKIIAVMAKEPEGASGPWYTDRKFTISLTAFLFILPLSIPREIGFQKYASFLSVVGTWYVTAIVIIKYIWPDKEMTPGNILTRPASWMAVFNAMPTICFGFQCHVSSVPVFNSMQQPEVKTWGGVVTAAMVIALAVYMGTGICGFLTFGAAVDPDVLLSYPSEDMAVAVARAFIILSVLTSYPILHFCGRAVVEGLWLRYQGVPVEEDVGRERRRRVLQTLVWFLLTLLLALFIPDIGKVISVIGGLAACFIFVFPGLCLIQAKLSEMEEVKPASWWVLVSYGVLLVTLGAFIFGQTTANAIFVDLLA
UniProt P04183, sequence (P04183 whole entry, looked up): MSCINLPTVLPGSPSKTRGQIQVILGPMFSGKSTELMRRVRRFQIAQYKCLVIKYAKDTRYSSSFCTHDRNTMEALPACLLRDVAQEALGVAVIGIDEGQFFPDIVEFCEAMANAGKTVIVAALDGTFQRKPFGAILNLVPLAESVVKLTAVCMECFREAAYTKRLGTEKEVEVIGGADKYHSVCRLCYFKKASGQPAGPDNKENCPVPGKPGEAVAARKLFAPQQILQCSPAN

log2 fold change, inactive:
SMAP (UniProt O00193) -0.027, TGFBR1 isoform 2 (UniProt P36897) 0.001, SLC7A6OS (UniProt Q96CW6) -0.13, TK1 (UniProt P04183) 0, TACC2 (UniProt O95359) -0.003, TEX30 (UniProt Q5JUR7) -0.004, SRXN1 (UniProt Q9BYN0) 0.056, SSRP1 (UniProt Q08945) -0.033, STK38L (UniProt Q9Y2H1) -0.582, TAF9 (UniProt Q16594) -0.011, SP1 (UniProt P08047) 0.091, SRPRB (UniProt Q9Y5M8) 0.031, SLC38A7 (UniProt Q9NVC3) 0.084, SP100 isoform 4 (UniProt P23497) 0.026, TK1 (UniProt K7ERV3) 0.016, SMARCA4 (UniProt P51532) 0.033, SLC44A2 isoform 2 (UniProt Q8IWA5) -0.076, TBC1D20 isoform 3 (UniProt Q96BZ9) 0.233, SPIRE1 (UniProt Q08AE8) -0.026, SRC isoform 2 (UniProt P12931) -0.163, SMG1 (UniProt Q96Q15) 0.023, SRCAP (UniProt Q6ZRS2) 0.037, SNRPB2 (UniProt P08579) -0.025
